# Results from ChEMBL document CHEMBL3988442, “University of Dundee, Small-Polar-MMV Screening Library” (2021).
# Screen size: about 48,000 compounds; about 13,000 (27%) showed an effect of 50% or more. The list shows a part of the results.
# Tested on: Wolbachia pipientis
# Test: Anti-Wolbachia Cell-Based Screen
# Assay type: functional
# Set-up: scale not given: in the data most compounds retested in dose-response had high values
# Settings: 5 µM
row,Structure (SMILES),Percent Effect
1,Cc1nc(COC(=O)c2cccc3c2OCCO3)no1,110.5%
2,O=C1NCC2(CCN(C(=O)c3ccc4c(c3)CCCO4)CC2)O1,9.067%
3,Cc1c[nH]c(CN(C)C(=O)CCn2cnc3ccccc32)n1,-8.611%
4,O=C(NCCNc1ccccn1)N1CCSCC1,1.97%
5,Cc1nn(CCC#N)c(C)c1[C@@H]1C=C[C@@H](NCc2ccc(F)cc2)C1,-3.605%
6,COc1ccc(C(C)N2CCC(NS(C)(=O)=O)CC2)cc1Cl (stereo unspecified),-1.711%
7,CC(C)Oc1ncc(C(=O)N2CCCC(C(=O)O)C2)cc1Cl (stereo unspecified),-16.5%
8,CN(C)C(=O)c1cccc(C2CCN(c3ncccn3)CC2)n1,135.8%
9,Cc1ccc(CN2Cc3nccn3CC(Cn3cccn3)C2)s1.O=C(O)C(F)(F)F (stereo unspecified),93.7%
10,COC(=O)[C@H](C)NC(=O)Cc1c(C)nc2cc(=O)[nH]n2c1C,-6.844%
11,Cn1cccc1CN1CCC2(CC1)CC(Oc1cccnc1)C2.O=C(O)C(F)(F)F.O=C(O)C(F)(F)F,9.854%
12,COCCNc1nc2c(c(NCc3ccncc3)n1)CCNCC2,24.23%
13,O=C(NCc1ccccc1CN1CCOCC1)Nc1nncs1,33.23%
14,COc1ncccc1CNC1CCc2c(ccc(=O)n2C)C1.O=C(O)C(F)(F)F.O=C(O)C(F)(F)F (stereo unspecified),100.1%
15,COc1ccccc1Oc1ncccc1CNC(=O)C(C)CN (stereo unspecified),1.057%
16,O=C(c1ccc(N2CCCC2)nn1)N1CCc2ccccc21,13.46%
17,CC(Cn1ccnc1)NC(=O)N(C)Cc1ccco1 (stereo unspecified),7.542%
18,CCn1c(C)nnc1SCCNC(=O)CC1CCc2ccccc21 (stereo unspecified),-3.198%
19,CCCN(C)CC1CCN(c2ccc(Br)c(C)n2)C1 (stereo unspecified),-15.16%
20,CN1CCCC2(CCN(c3cccc(C#N)n3)C2)C1=O (stereo unspecified),8.303%
21,Cc1noc(-c2cnc(NCC3CCCO3)nc2-c2ccco2)c1C (stereo unspecified),115.5%
22,Cn1ccnc1NC[C@@H]1CCC[C@@H]2CN(Cc3nccs3)C[C@@H]21.O=C(O)C(F)(F)F,-0.855%
23,c1ccc2c(c1)CC(N1CCCC(NCc3ccc4nonc4c3)C1)C2 (stereo unspecified),0.08784%
24,N#CC(Sc1nnnn1C1CCOCC1)C1CCCCC1 (stereo unspecified),11.61%
25,Cc1nc(C)n(CC2CCCN(CCOc3ccc(F)cc3)C2)n1 (stereo unspecified),98.89%
26,Cc1cc(C)n(C2CN(c3nc(N)nc4c3CCCC4)C2)n1,12.27%

row,Structure (SMILES),Percent Effect
1,CCNC(=O)c1nc2c(s1)CCCN2S(C)(=O)=O,-29.83%
2,COCC(=O)N1CCC(C)(c2cc(O)[nH]n2)CC1,115.4%
3,Cn1cc(Br)cc1C(=O)NCC(C)(O)c1ccsc1 (stereo unspecified),-10.72%
4,CN(CCO)Cc1cc(=O)n2cc(Br)ccc2n1,0.309%
5,CCc1ccc(CN2CCN(C)C3(CCC(=O)N(CC4CC4)CC3)C2)o1 (stereo unspecified),1.557%
6,COc1ccnc(N2CCC3(CCCN(C(C)C)C3=O)C2)n1 (stereo unspecified),10.66%
7,CC(C)Oc1ncccc1CNC(=O)C1CCCN(C(=O)C2CC2)C1 (stereo unspecified),-12.74%
8,O=C(NCCNC(=O)C1CC1)c1cnc(-c2ccccc2)nc1,15.61%
9,CCOCC(O)c1nc2c([nH]1)CC(C)(C)CNC2=O (stereo unspecified),90.67%
10,CCCc1nnc(NC(=O)NC2CCOc3ccccc32)s1 (stereo unspecified),-4.049%
11,CCOCC1CN(Cc2cccc(C#N)c2)Cc2nccn2C1.O=C(O)C(F)(F)F (stereo unspecified),5.676%
12,O=C(c1cccc(-n2cccn2)c1)N1CCOC(CCO)C1 (stereo unspecified),-0.5625%
13,CC1(C)CNC(=O)c2nc(CCN3CCC(O)CC3)[nH]c2C1,-46.57%
14,Cc1ccsc1CCNC(C)C(=O)NC1CCCC1 (stereo unspecified),3.624%
15,Cc1nc(C(NC(=O)c2cc(C(C)C)[nH]n2)c2ccccc2)n[nH]1 (stereo unspecified),-6.911%
16,CCN(Cc1cccc2c1OCO2)CC1CCCO1 (stereo unspecified),-5.577%
17,O=C(NC1(c2nnn(CCO)n2)CCCC1)c1ccccc1,-5.354%
18,Cn1cc(-c2nc(CN3CCn4c(nnc4C4CC4)C3)cs2)cn1,-10.47%
19,CC(=O)NCC(=O)N1CCOCC(Cc2ccc3c(ccn3C)c2)C1 (stereo unspecified),143.9%
20,Cc1ccc(C)c(OCC(O)CN(C)CC(=O)Nc2cc(C)on2)c1 (stereo unspecified),16.51%
21,Cc1cccc(C(=O)N2CCN(C)CC2)c1NC(=O)c1ccncc1,-3.532%
22,CCN1CCN(Cc2nc(CCc3ccccc3)n[nH]2)CC1,14.2%
23,COc1ccc(Cl)cc1CC(=O)NS(=O)(=O)c1ccc(C(N)=O)cc1,102.7%
24,O=C(NCc1ccc2c(c1)OCO2)[C@H]1C=CCN1c1ncccn1,120.2%
25,CCS(=O)(=O)N1Cc2nccn2CC(CN2CCCC2)C1 (stereo unspecified),-0.1339%
26,CN(CC1(CO)CCCC1)[C@@H]1c2ccccc2C2(CCNCC2)[C@H]1O,6.987%

row,Structure (SMILES),Percent Effect
1,Cn1nc(C2CN(C(=O)c3cccnc3)C2)c2nccnc21,106.4%
2,Cc1cnc(N2CCC3(CC2)CC(NC(=O)C(C)C)CO3)nc1 (stereo unspecified),-15.93%
3,COCCCS(=O)(=O)N1CCN(c2cccc(O)c2)CC1,-6.016%
4,CCCc1noc(C(C)S(=O)(=O)Cc2nc(C3CC3)no2)n1 (stereo unspecified),-3.55%
5,CCN(Cc1ccncc1)c1nc(C)nc2oc(C)nc12,-65.89%
6,COc1cc(OC)cc(-n2ccnc2-c2cc3n(n2)CCNC3)c1,-3.796%
7,O=C(NCc1ncc[nH]1)c1c(F)cccc1I,-7.586%
8,O=C(c1ccccc1)N1CCO[C@@H]2CN(Cc3ccc[nH]3)C[C@@H]2C1,106.1%
9,CNC(=O)[C@@H]1C[C@H]2CN(C(=O)c3ccco3)C[C@H]2N1C(C)C.O=C(O)C(F)(F)F,99.89%
10,CCC(C(=O)NC1(COC)CCCC1)n1cccn1 (stereo unspecified),10.41%
11,O=C(CN1CCCC1Cn1cncn1)NCCOc1ccc(F)cc1 (stereo unspecified),135.9%
12,c1cc(-c2n[nH]c(CNc3nnc(C4CC4)o3)n2)ccn1,-23.66%
13,c1ccc(-n2nnnc2CN2CCCC(Cn3cncn3)C2)cc1 (stereo unspecified),0.4093%
14,O=C(NC[C@H]1C[C@@H]2CN(C(=O)c3ccco3)C[C@@H]2O1)c1ccsc1,124.8%
15,CCNC(=O)NCc1ccc(CN2CCCC(C)C2)cc1 (stereo unspecified),-3.525%
16,COc1ccccc1CC(=O)NS(C)(=O)=O,-0.264%
17,CC(C)CCN1CCC2(CCCN(c3nncs3)C2)C1.O=C(O)C(F)(F)F (stereo unspecified),-9.122%
18,COc1ncccc1C(=O)NC1(c2cccc(F)c2)CCOCC1,0.9313%
19,CCc1nnc2n1CCN(CC(=O)Nc1cc(C)on1)C2,-12.71%
20,CCCOC(C)Cn1ccc2[nH]c(=O)c(C#N)cc2c1=O (stereo unspecified),-62.19%
21,O=C(NC1(c2nccs2)CCCC1)c1cc(C2CC2)[nH]n1,-18.19%
22,O=C(c1cc[nH]n1)N1CCc2c(nc(N3CCCCC3)[nH]c2=O)C1,120.1%
23,CC(C)NC(=O)N1CC[C@H]2N(C)CC[C@@]2(C(=O)Nc2cccnc2)CC1,104%
24,COCCn1ccnc1C1CCN(Cc2ccccc2C#N)CC1,-0.03291%
